The text below walks through data of PubChem BioAssay AID624483 (NMMLSC, 2012).

Among all 360,000 compounds or so, about 11,000 (3.1%) were called active. Not shown: some 2% with an inconclusive outcome. The entries come from a sample that favours actives as a whole. Values without a mark were called inactive. Rule as the data show it: active = fluorescence intensity above about 16000; inconclusive = no clear call, values can overlap the other calls; inactive = below that.

A short description of the assay: compound fluorescence in toxin protease inhibitor counterscreen, primary screen, artefact control for toxin protease inhibitor project, biochemical, multiplex microsphere, HTS (AID 624483). The following applies: compound autofluorescence counterscreen, microsphere flow cytometry; active compounds read high. Background: A counterscreen serves to expose hits that act by an unwanted route or on another target.
Consider `CCc1nc2c(OCCc3cccc(OC)c3)cccn2c1N(C)C(=O)c1ccc(C)cc1`, for which the fluorescence intensity was 3510.
With `COc1ccc(CN(Cc2ccco2)S(=O)(=O)c2ccc(S(=O)(=O)N3CCCC3)cc2)cc1` the figure was 23600 (active).
For `CCOC(=O)Cn1c2c(c(-c3ccccc3OC)cc1=O)CCCC2`, the fluorescence intensity was 23500 (active).
The figure for `COc1cccc(-n2c(=S)sc3c(=O)n(-c4ccccc4C)c(SCC(=O)O)nc32)c1` is 3210.
With `C=CCn1c(N)cc(=O)nc1SCC(=O)Nc1cccc2ccccc12` the figure was 4460.
For the molecule `CCOC(=O)C1=C(c2ccccc2)NC(=O)NC1c1cc(OCC)c(O)c([N+](=O)[O-])c1` (configuration not stated), the fluorescence intensity is 3560.
With `CCN(c1ccccc1)S(=O)(=O)c1ccc(NC(=O)C(C)(C)C)cc1` the figure was 23900 (active); with `Cc1ccc(-c2nc3c(C)cc(Br)cn3c2Cc2ccccc2)cc1`, 4960.
Take `Cc1ccc(S(=O)(=O)N(Cc2cc3ccccc3[nH]c2=O)CC2CCCO2)cc1` (configuration not stated): the fluorescence intensity was 3240.
In the case of `CCOC(=O)c1cc(NC(=O)c2cccnc2)ccn1`, the fluorescence intensity was 3490.
With `COc1cc(NS(=O)(=O)c2ccccc2)ccc1-n1nc(C)cc1C` the figure was 17700 (active).
With `COc1ncnc2c1N=C1CC(C)(C)CC(N)=C1S2` the figure was 10000; with `CN1CCN(c2ccc3c(c2)OC[C@H](Cc2ccccc2)NS3(=O)=O)CC1`, 5440.
The figure for `O=C(Nc1ccc(Cl)cc1)c1csc([C@H]2C[C@H](O)[C@@H](CO)O2)n1` is 2790; for `Cc1cc(Nc2ccc(C(=O)N3CCCCC3)cc2)c2cccc(C)c2n1` it is 3660; for `CC(=NCC1CCCO1)c1c(O)[nH]c(=O)[nH]c1=O` (configuration not stated) it is 2530.
As to `CC1(C(=O)NS(=O)(=O)Cc2cccc(Cl)c2)CCN1C(=O)Cc1ccccc1` (configuration not stated), the fluorescence intensity is 3480.
With `Cc1ccccc1-c1nc(NC(C)C)nc2cc(-c3ccccc3)sc12` the figure was 2960; with `NC(=O)c1sc2nc3c(c(-c4ccccc4)c2c1N)CCC3`, 24800 (active).
`COC(=O)[C@]12CCCCC=C1N(Cc1ccc(Cl)cc1Cl)C(=O)[C@H](CC(=O)NCc1cccc3ccccc13)C2`: the fluorescence intensity was 5890.
With `COC(=O)[C@@]1(Sc2ccc(C)cc2)CC(=O)N(c2cccc(SC)c2)[C@@H]1c1ccccc1`, the fluorescence intensity was 4090.
As to `CCCCc1nc2ccc(F)cc2cc1C`, the fluorescence intensity is 6420.
As to `CN(C)CCNC(=O)C(C(=O)c1ccccc1)n1ccccc1=O` (configuration not stated), the fluorescence intensity is 23600 (active).
As for `CC1=C(C(=O)OCC2CCCCC2)C(c2ccc(F)cc2)NC(=O)N1` (configuration not stated), the fluorescence intensity was 3520.
With `O=C(COc1ccc(Cl)cc1)Nc1ccc2c(c1)OCO2` the figure was 3940; with `O=C(O)CCC(=O)NCc1ccc(C(=O)O)cc1`, 3850; with `COc1cccc(CN2CCC(C(=O)NC(c3ccc4c(c3)OCO4)c3ccccn3)CC2)c1` (configuration not stated), 3800.
The figure for `N#C/C=C\Oc1ccc(Cl)cc1N` is 23100 (active); for `O=C(O)c1cccnc1Sc1ncnc2sc3c(c12)CCC3` it is 4510.
As to `CCCCCCOC(=O)NCC(O)c1ccccc1` (configuration not stated), the fluorescence intensity was 17600 (active).
With `CC(C)C[C@@H]1Cc2[nH][nH]c(=O)c2[C@H](CCc2ccccc2)O1` the figure was 4470.
With `CCC(C)(C)C1CCC(=NNC(=O)c2ccc(Br)o2)CC1` (configuration not stated) the figure was 2520; with `CCCCC(CC)C(=O)Nc1ccc(Cl)cn1` (configuration not stated), 21400 (active).
As for `CC(=O)c1c(C)oc2ccc(NS(=O)(=O)c3ccccc3)cc12`, the fluorescence intensity was 5190.
For the molecule `c1ccc(COc2ccccc2CNCc2cccnc2)cc1`, the fluorescence intensity is 7500.
The figure for `COc1cccc(NC(=O)CCc2nnc3ccc(N4CCC(C)CC4)nn23)c1` is 5600; for `Cc1cccc(CN2CCN(C3CN(Cc4cn(Cc5ccccc5F)nn4)S(=O)(=O)C3)CC2)c1` (configuration not stated) it is 6290; for `COc1ccc(-n2c(SCC(=O)OC(C)C)nnc2-c2ccccn2)cc1` it is 23500 (active).
The figure for `Cc1ccc(C(=O)N(CN2CCCC2=O)c2ccc(F)cc2)cc1` is 24000 (active); for `O=c1c2ccccc2ncn1/N=C/c1ccccc1` it is 3940; for `O=C(NC1CCCC1)C(c1ccccn1)N(C(=O)c1csnn1)C1CCCC1` (configuration not stated) it is 3210.
The figure for `Cc1nn(CC2CC2)c(=O)n1N(C)c1ncc(C(F)(F)F)cc1Cl` is 4280; for `CCn1c(SCC(=O)NC2CC2)nnc1-c1ccncc1` it is 4270.
On to `Cc1cc2c(c(=O)n1Cc1ccco1)C(c1ccccc1)C(C#N)=C(N)O2` (configuration not stated), for which the fluorescence intensity was 23400 (active).
With `Cc1ccccc1N1CCN(S(=O)(=O)c2ccc3ccccc3c2)CC1` the figure was 4580.
With `CCCCCc1c(-c2cccc(Br)c2)ncn1CCc1ccccc1OC` the figure was 5900; with `Nc1nnc(SCn2nnc3ccccc3c2=O)s1`, 4300; with `CCN(C(=O)CN1CCN(Cc2ccccc2)CC1)c1c(N)n(Cc2ccccc2)c(=O)[nH]c1=O`, 3390.
The figure for `CCOC(=O)C1=CC[C@@H](c2ccncc2)N(S(=O)(=O)c2ccc(C)cc2)C1` is 6280.
As for `Cc1cccc(NC(=O)C2CCN(C(=O)NC3CCCCC3)CC2)c1`, the fluorescence intensity was 3730.
Turning to `CCc1ccnc(NS(=O)(=O)c2ccc3c(c2)OCCO3)c1`, the fluorescence intensity was 6030.
With `O=C(CSc1nc2cccc(F)c2c(=O)n1-c1ccccc1)Nc1ccc2c(c1)CCC2` the figure was 4620; with `COc1ccccc1Cc1c(-c2ccc(Cl)cc2)nc2c3ccccc3ccn12`, 6870.
With `CNC(=O)c1nnc(Cc2ccc(Cl)cc2)o1` the figure was 4900.
The figure for `O=C(Nc1ccccc1-c1ccccc1)c1cccs1` is 4880.
For `COc1ccc(OCc2ccc(-c3nc4ccccc4c(=O)n3N)o2)cc1`, the fluorescence intensity was 2450.
With `O=C(Nc1ccc(Cl)cc1)c1csc([C@@H]2O[C@H](CO)[C@H](O)[C@H](O)[C@H]2O)n1` the figure was 3610; with `Cc1ccc(Cc2c(-c3ccco3)nc3ccc(Cl)cn23)cc1`, 5920; with `C/C(=N\N)c1c(-c2ccccc2)c2cc(Br)ccc2[nH]c1=O`, 3410.
For the molecule `Cc1cccc(N2CCN(C(=O)/C=C/c3ccco3)CC2)c1C`, the fluorescence intensity was 2640.
With `CCN(CC)C(=O)C1CCCN(Cc2cccc(Cl)c2)C1` (configuration not stated) the figure was 2940; with `Cc1ccc(S(=O)(=O)NCCC(c2ccccc2)c2ccccc2)cc1C(=O)O`, 3790; with `CC(C(=O)O)n1cnc2sc3c(c2c1=O)CCCC3` (configuration not stated), 4940.
The figure for `CCOc1ccc(-c2noc(CCC(=O)NC3CCCC3)n2)cc1OC` is 4230; for `COC(=O)c1nc(NC(=O)c2ccccc2)n[nH]1` it is 19900 (active).
With `COc1ccccc1N(C)S(=O)(=O)c1ccc(C(=O)NC2CCCCCC2)cc1` the figure was 5030; with `CC(C)(C)CC(=O)Nc1nc(C(N)Cc2ccc(C(F)(F)F)cc2)cs1` (configuration not stated), 2950; with `CC(C)(C)Cc1c(C2CCCCC2)nc2ccc(Br)cn12`, 5440.
With `COc1cc(Cn2c3ccc(NC(=O)CC(C)c4ccccc4)cc3c(=O)n2C)ccc1F` (configuration not stated), the fluorescence intensity was 3950.
With `C=CCn1c(SCC(=O)c2ccc(Br)cc2)nnc1C(C)NC(=O)Cc1ccc(OC)cc1` (configuration not stated) the figure was 23200 (active).
With `CC1CCCC(NC(=O)c2cccc(N3CCCC3=O)c2)C1C` (configuration not stated) the figure was 2560; with `OC(c1cc(Cl)cc(Cl)c1)c1ncc(-c2ccccc2C(F)(F)F)[nH]1` (configuration not stated), 2910.
The figure for `CN(C)c1ccnc(Oc2ccc(F)cc2)c1C#N` is 8110.
Turning to `Cn1c2c(c(=O)n(C)c1=O)[C@@H]1c3c(ccc4ccccc34)OC[C@@H]1CO2`, the fluorescence intensity was 3510.
The figure for `CC(=O)c1cccc(-c2cnc3c(NC=O)cc(-c4cccc(C(=O)N(C)C)c4)cn23)c1` is 4000.
With `CCN(CC)CCCC(C)n1c2nc(=O)[nH]c(=O)c-2nc2cc(Cl)ccc21` (configuration not stated) the figure was 3960.
With `COc1ccc(-c2nnn(CC(=O)N(CCO)C(C(=O)NC3CCCC3)c3ccc(F)cc3)n2)cc1` (configuration not stated) the figure was 20700 (active); with `O=S1(=O)CC(N2CCN(Cc3ccccc3F)CC2)CN1Cc1cn(Cc2cccc(C(F)(F)F)c2)nn1` (configuration not stated), 4150.
On to `CN(C)C(=O)c1cccc(-c2cnc3c(NC=O)cc(-c4ccc(C(=O)N5CCOCC5)cc4)cn23)c1`, for which the fluorescence intensity was 3080.
The figure for `COC(=O)c1ccc2nc(-c3ccc(F)cc3)c(Cc3ccc(C)cc3)n2c1` is 7460; for `Nc1[nH]c(C(=O)c2ccccc2)c(-c2ccncc2)c1C(=O)NCc1cccc2ccccc12` it is 5030; for `Cc1ccc(NC(=O)C2CCN(S(=O)(=O)c3ccc4c(c3)NC(=O)CO4)CC2)cc1C` it is 6240.
The figure for `CSc1nnc(-c2ccncc2)n1CCCN1CCCC1=O` is 16700 (active); for `CC(C)(C)C(=O)CSc1nc2ccccc2o1` it is 4330; for `COCCCNC(=O)CNC(=S)N(Cc1cc(OC)c(OC)c(OC)c1)C1CCCC1` it is 2570.
The figure for `Cc1nc(C(F)(F)F)ccc1C(=O)N1CCC1(C)C(=O)NS(=O)(=O)c1ccc(F)cc1F` (configuration not stated) is 3750; for `CC(=O)N1Cc2cc(C(=O)NCc3cccc(F)c3)nc(-c3cccc(C4=CCCC4)c3)c2[C@H]1CCO` it is 5550; for `CCNC(=O)C1(C)CCN(C(=O)c2ccccc2)C1` (configuration not stated) it is 3880.
As to `CC(=O)Nc1c2c(nn1-c1cccc(C)c1)CSC2`, the fluorescence intensity is 5830.
The figure for `COC(=O)c1ccccc1NC(=O)C1CCN(S(=O)(=O)c2cc(OC)ccc2OC)CC1` is 16400 (active).
For the molecule `CSc1ccc(CN2CCC2(C)C(=O)Nc2ccc(C)c(O)c2)cc1` (configuration not stated), the fluorescence intensity is 3540.
The figure for `CC(C)CN(C(=O)Cn1c(=O)cnc2ccccc21)C1CCS(=O)(=O)C1` (configuration not stated) is 7550.
For `COc1ccccc1CNC(=O)c1cc(-c2cc(F)ccc2OC)n[nH]1`, the fluorescence intensity is 3700.
With `CCOP(=O)(OCC)C(Cc1ccccc1)N=C(c1ccccc1)c1ccccc1` (configuration not stated) the figure was 5750; with `COCCOC(=O)c1sc(=S)n(CCOC)c1N`, 23500 (active); with `OC(c1ccccc1)c1nc(-c2cnc3ccccc3c2)cs1` (configuration not stated), 3830.
With `O=C(CCN1C(=O)[C@H]2CC=CC[C@H]2C1=O)NCc1nc(-c2ccccc2)no1` the figure was 4420.
